Measured values as given in PubChem BioAssay AID588790 (National Center for Advancing Translational Sciences (NCATS), 2011).
About 85 (7%) of roughly 1,200 compounds were called active. Calls come from the whole dose curve. The entries come from a sample that favours actives as a whole.

What follows are compounds tested against Beta-2 adrenergic receptor (Homo sapiens) (UniProt P07550) (assay: qHTS assay of beta-arrestin-biased ligands of beta2-adrenergic receptor: Hit Validation with GloSensor). Conditions: W9-Glo22F cells, GloSensor cAMP luminescence, beta2AR agonism; activation: at 46.1 µM (top of the series).
Source text: The concept of biased agonism is an emerging concept of molecular pharmacology which proposes that seven transmembrane receptors (7TMRs) or G protein-coupled receptors (GPCRs), exist in multiple signaling conformations and complexes and that ligands (either agonists or antagonists) can induce signaling biased responses for distinct signal transduction cascades.
Furthermore, accumulating evidence over the last decade has drawn attention to a novel function of beta-arrestins as signal transducers that scaffold various signaling molecules upon activation of 7TMRs. […] This beta-arrestin-biased signaling presumably leads to distinct physiological outcomes from those by G protein activation.
Additionally, the active receptor conformations which […] on this beta-arrestin signaling are likely different from those activating G protein signaling
The goal of this screening project is to discover and optimize novel beta-arrestin-biased ligands for beta2-AR signaling. A luminescent cell-based assay for beta2-AR-mediated agonism, known as the Tango assay, has been validated in which ligand binding of a recombinant beta2-AR and subsequent recruitment of a recombinant beta-arrestin lead to the release of the transcriptional activator tTA, which upregulates transcription of a tTA-responsive luciferase gene. […] After compounds were identified in this primary screen, they were tested in a counter screen that used luminescence as measure through the GloSensor reagent.
NIH Molecular Libraries Probe Production Network [MLPCN]
NIH Chemical Genomics Center [NCGC]
PI: Bryan Roth (UNC) and Bob Lefkowitz (Duke)
2 uL of W9-Glo22F cells are dispensed into a white 1536-well plate. They are incubated overnight at 37 deg C at 5% CO2. 23 nL of compounds and controls are pinned into the wells. Then 2 uL of GloSensor is added and the plate is incubated for 10 min at room temperature.The plates are then read on the ViewLux for luminescence.
Potency is the fitted concentration of half-maximal effect.
Throughout, for activation: 0% is about no effect.

Sequence of Beta-2 adrenergic receptor (Homo sapiens) (P07550 whole entry, looked up): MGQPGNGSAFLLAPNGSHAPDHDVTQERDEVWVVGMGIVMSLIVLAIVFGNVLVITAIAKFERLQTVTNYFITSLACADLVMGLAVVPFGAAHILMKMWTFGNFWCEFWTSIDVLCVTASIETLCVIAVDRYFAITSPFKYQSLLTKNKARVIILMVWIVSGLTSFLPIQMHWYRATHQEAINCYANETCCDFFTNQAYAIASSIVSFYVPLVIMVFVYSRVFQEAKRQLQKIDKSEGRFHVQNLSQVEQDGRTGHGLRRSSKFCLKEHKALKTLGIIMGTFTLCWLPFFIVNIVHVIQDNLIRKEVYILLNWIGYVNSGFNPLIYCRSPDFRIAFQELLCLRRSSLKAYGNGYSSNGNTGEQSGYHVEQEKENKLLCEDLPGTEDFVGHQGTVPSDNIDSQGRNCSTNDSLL

| SMILES | activation | Potency |
| --- | --- | --- |
| COc1ccccc1N=NC1C(=O)N(C(N)=S)N=C1C (stereo not drawn) | 8.6% (inactive) |  |
| NC(=S)N/N=C/c1ncc(C(F)(F)F)cc1Cl | 6.12% (inactive) |  |
| Cc1ccc2cccc(SCC(=O)Nc3ccc(F)cc3)c2n1 | 4.96% (inactive) |  |
| CCOC(=O)c1cnc(-n2nc(C)cc2C)nc1N(C)C | -1.16% (inactive) |  |
| CNC(=S)N/N=C/C1=CCC2CC1C2(C)C (stereo not drawn) | 0% (inactive) |  |
| COc1ccc(CNc2nc(SCC(=O)NCc3ccco3)nc3ccccc23)cc1 | -1.16% (inactive) |  |
| CCOC(=O)C1=CN(Cc2cccc(-c3cccnc3)c2)S(=O)(=O)N(CC)C1C (stereo not drawn) | 0% (inactive) |  |
| CCNC(=S)N/N=C/c1cccs1 |  | 5.8 µM (active) |
| O=C(COC(=O)c1ccccn1)c1ccc([N+](=O)[O-])cc1 | 4.96% (inactive) |  |
| Cc1ccc(NC(=S)N2CCn3cccc3C2c2cccnc2)cc1 (stereo not drawn) | 0.459% (inactive) |  |
| CCC1(C)Nc2ccccc2C(=O)N1O (stereo not drawn) | -1.16% (inactive) |  |
| C/C(=N\NC(=S)NC1CCCCC1)c1ccc(O)cc1 |  | 6.51 µM (active) |
| Oc1[nH]c2ccc(Br)cc2c1N=NC(=S)NCC1CCCO1 (stereo not drawn) | 1.16% (inactive) |  |
| CS/C(N)=N/N=C/c1cc(C)ccc1O | -0.857% (inactive) |  |
| CCCCCC(=O)Nc1cccc(C2=NOC3(C2)C[C@@H](C(N)=O)N(C(=O)CC(c2ccccc2)c2ccccc2)C3)c1 (stereo partly drawn) | 0% (inactive) |  |
| NC(=S)Nc1nc2ccccc2s1 | 2.48% (inactive) |  |
| O=C(N/N=C/c1cn(-c2ccccc2)nc1-c1cc2ccccc2o1)c1cccnc1 | -2.33% (inactive) |  |
| COc1cc(/C=N/Nc2ccc(F)cc2F)cc(OC)c1O | 0% (inactive) |  |
| CCC(Sc1nc(C)cc(=O)[nH]1)C(=O)Nc1nc2c(s1)CCCC2 (stereo not drawn) | 4.96% (inactive) |  |
| N#C/C(=C\c1ccc(Cl)cc1)c1nc2ccccc2o1 | 0% (inactive) |  |
| CC1=NN(C(N)=S)C(=O)C1N=Nc1cccc(C)c1 (stereo not drawn) | 0.153% (inactive) |  |
| CCc1n[nH]c(=S)n1/N=C/c1ccc(N(CC)CC)cc1 | -2.48% (inactive) |  |
| COc1cc(/C=C2\CC/C(=C\c3ccc(OCCO)c(OC)c3)C2=O)ccc1OCCO |  | 18.4 µM (active) |
| C=C(C)CNC(=S)N/N=C/c1ccco1 | 0.306% (inactive) |  |
| COC(=O)c1scc(C)c1S(=O)(=O)Nc1ccc(C)cc1 | -2.33% (inactive) |  |

| SMILES | activation | Potency |
| --- | --- | --- |
| COc1ccc2cc1Oc1ccc(cc1)C[C@H]1c3cc(c(OC)cc3CCN1C)Oc1c(O)c(OC)cc3c1[C@H](C2)N(C)CC3 | -1.16% (inactive) |  |
| NC(=S)NN=C(Cc1ccccc1)Cc1ccccc1 |  | 32.6 µM (active) |
| CC(C)[C@H](NC(=O)c1ccccc1Cl)C(=O)Nc1nc(-c2ccccn2)cs1 | 1.16% (inactive) |  |
| O=C1NC2(C=Cc3c(ccc4ccccc34)O2)Oc2ccccc21 (stereo not drawn) | -2.33% (inactive) |  |
| Cc1ccc2cccc(SCC(=O)NCC#N)c2n1 | -1.16% (inactive) |  |
| C=CCNC(=S)N/N=C(\C)c1cccnc1 | -2.33% (inactive) |  |
| S=c1[nH]c2cc(-c3ccccc3)ccc2o1 | 1.16% (inactive) |  |
| COc1cccc(/C=N/Nc2ncc(C(F)(F)F)cc2Cl)c1O |  | 25.9 µM (active) |
| CC(c1ccccc1)n1c(-c2ccc(C(C)(C)C)cc2)n[nH]c1=S (stereo not drawn) | -2.33% (inactive) |  |
| C=CCNc1nc(Cl)nc(NC2CCCCC2)n1 |  | 23.1 µM (active) |
| S=c1[nH]nc(-c2ccccc2)n1C1C=CCCC1 (stereo not drawn) | -1.01% (inactive) |  |
| CC1=C(C)/C(=N\OS(=O)(=O)c2ccc(C)cc2)C=CC1=O | 0% (inactive) |  |
| COc1ccccc1NS(=O)(=O)c1cc(NC(=O)CNC(=O)c2ccc(C)s2)ccc1Cl | 0.306% (inactive) |  |
| OCc1ccnc2c(O)cccc12 |  | 25.9 µM (active) |
| O=[N+]([O-])c1ccc(Cl)c(C2Nc3cccc4cccc(c34)N2)c1 |  | 0.0046 µM (active) |
| COc1ccc(NC(=O)c2cc3c(-c4ccc(OC)c(OC)c4)nn(C)c3s2)cc1OC | 0% (inactive) |  |
| COc1cccc(OCC(=O)Nc2c3c(nn2-c2ccc(F)cc2)CS(=O)(=O)C3)c1 | 3.64% (inactive) |  |
| O=C(COC(=O)c1ccc(CO)cc1)NCc1cccs1 | 80.4% (active) |  |
| CN(C)/C=C/C(=O)c1ccc(F)cc1 | 0.306% (inactive) |  |
| COCC(=O)Nc1c(C(=O)Nc2ccc3c(c2)OCCO3)oc2ccccc12 | -2.48% (inactive) |  |
| CCN(CC)C(=O)CN(c1cccc(OC)c1)S(=O)(=O)c1ccc(C)cc1 | 0.306% (inactive) |  |
| O=C(NC1CCCCC1)N(Cc1cc2cc3c(cc2[nH]c1=O)OCCO3)CC1CCCO1 (stereo not drawn) | 1.16% (inactive) |  |
| O=C(C[C@H]1C[C@H](C(=O)N2CCCCC2)[C@@]2(CCc3ccccc3)c3[nH]c4cc(-c5ccco5)ccc4c3CCN2C1=O)NCCC1=CCCCC1 | 0.306% (inactive) |  |
| C/C(=N\NC(=O)c1c[nH]c2ccccc12)c1ccc(C)s1 | 0.306% (inactive) |  |
| S=C(Nc1ccccc1)Nc1nc2ccccc2n1CCOc1ccc(Br)cc1 | -1.16% (inactive) |  |

| SMILES | activation | Potency |
| --- | --- | --- |
| CCOc1ccc(C(=O)Nc2ccccc2OC(F)F)cc1 | 0.153% (inactive) |  |
| COc1cc2c(cc1OC)C(c1cc3ccccc3oc1=O)=NC(C)(C)C2 |  | 23.1 µM (active) |
| COc1ccc(CCNc2nc(-c3ccccn3)cs2)cc1OC |  | 20.6 µM (active) |
| CCCNC(=O)COc1ccc2c(=O)c(Oc3ccccc3F)coc2c1 | -1.16% (inactive) |  |
| CCOc1ccc(C(C)=O)cc1COC(=O)c1ccc2c(c1)NC(=O)CS2 |  | 4.61 µM (active) |
| CCOc1ccc(/C(CCC(=O)O)=N/NC(=S)NCCc2ccccc2)cc1 | 4.8% (inactive) |  |
| O=C(Nc1nc(-c2ccccn2)cs1)Nc1ccc(F)cc1F | 0% (inactive) |  |
| COc1cc(/C=C2\CC(C(C)(C)C)C/C(=C\c3cc(OC)c(OC)c(OC)c3)C2=O)cc(OC)c1OC (stereo not drawn) | -2.33% (inactive) |  |
| Cc1cc(C)n(-c2nc(NC(C)C)nc(NC(C)C)n2)n1 | 1.16% (inactive) |  |
| Cc1cc(C)nc(-n2nc(C)cc2NC(=O)CN2CCC(C)CC2)n1 |  | 29.1 µM (active) |
| C=CCn1c(CCn2c3ccccc3c3ccccc32)n[nH]c1=S | -1.16% (inactive) |  |
| O=S(=O)(N1CCOCC1)N1CCOCC1 | -1.16% (inactive) |  |
| Cc1cc(C)nc(-n2nc(C)cc2NC(=O)CNC2CCCCC2)n1 | 1.16% (inactive) |  |
| Cc1nn2c(nc1=O)NNC2(C)C(C)(C)C (stereo not drawn) | 0% (inactive) |  |
| CC(=O)Nc1ccc(S(=O)(=O)N2CCC(c3nnc(-c4ccc(C)cc4)o3)CC2)cc1 | 2.33% (inactive) |  |
| COc1ccc(-c2cc(C(F)(F)F)nc(SCC(=O)NCc3ccco3)n2)cc1OC |  | 13 µM (active) |
| CC1(C)CC(C)(c2ccc(O)cc2O)N(c2cccc(Cl)c2)C(=S)N1 (stereo not drawn) | 0.459% (inactive) |  |
| CCC(C)NC(=O)C1CCN(S(=O)(=O)N2CCC3(CC2)OCCO3)CC1 (stereo not drawn) | -1.16% (inactive) |  |
| CC(=O)Oc1ccc2cc(-c3ccccc3)c(=O)oc2c1 | 0.306% (inactive) |  |
| C/C(=N\NC(=S)NC(C)C)c1ccco1 | 0% (inactive) |  |
| COc1ccc(C(CNC(=O)c2ccc(C)c(S(=O)(=O)Nc3ccccc3OC)c2)N2CCCC2)cc1 (stereo not drawn) | 0.306% (inactive) |  |
| Cc1ccc(N(Cc2cc(=O)[nH]c3ccccc23)C(=O)c2ccco2)cc1 | 0% (inactive) |  |
| Cc1ccc(C(=O)N/C(=C\c2ccco2)C(=O)NCCc2c[nH]c3ccccc23)cc1 | 0% (inactive) |  |
